Targets with the largest changes are over-represented here; the source holds about 21,000 in all.
The targets below were run with CC1Cc2ccccc2N1C(=O)C1CCCN(C1)C(=O)CCl (mixture of isomers) [TRIM25 ligand 11 (diastereomer mixture)] (assay: probe-labelled cysteine peptide fold change vs DMSO (competition) (log2 fold change); higher = less target engagement (more negative = stronger competition)). Details: 50 µM; THP-1; incubation time: 4 h.
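Further: competitive chemoproteomic profiling in live THP-1 cells with an iodoacetamide desthiobiotin (IA-DTB) probe, comparing probe-labelled peptide intensities in compound-treated cells against DMSO-treated controls.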

UniProt P51452, sequence (P51452 whole entry, looked up): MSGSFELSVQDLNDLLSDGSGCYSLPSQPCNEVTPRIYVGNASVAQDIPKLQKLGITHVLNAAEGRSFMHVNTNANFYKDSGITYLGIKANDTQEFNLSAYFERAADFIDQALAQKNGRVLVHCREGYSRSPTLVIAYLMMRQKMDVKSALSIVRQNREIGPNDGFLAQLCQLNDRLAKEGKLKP
UniProt Q99543, sequence (Q99543 whole entry, looked up): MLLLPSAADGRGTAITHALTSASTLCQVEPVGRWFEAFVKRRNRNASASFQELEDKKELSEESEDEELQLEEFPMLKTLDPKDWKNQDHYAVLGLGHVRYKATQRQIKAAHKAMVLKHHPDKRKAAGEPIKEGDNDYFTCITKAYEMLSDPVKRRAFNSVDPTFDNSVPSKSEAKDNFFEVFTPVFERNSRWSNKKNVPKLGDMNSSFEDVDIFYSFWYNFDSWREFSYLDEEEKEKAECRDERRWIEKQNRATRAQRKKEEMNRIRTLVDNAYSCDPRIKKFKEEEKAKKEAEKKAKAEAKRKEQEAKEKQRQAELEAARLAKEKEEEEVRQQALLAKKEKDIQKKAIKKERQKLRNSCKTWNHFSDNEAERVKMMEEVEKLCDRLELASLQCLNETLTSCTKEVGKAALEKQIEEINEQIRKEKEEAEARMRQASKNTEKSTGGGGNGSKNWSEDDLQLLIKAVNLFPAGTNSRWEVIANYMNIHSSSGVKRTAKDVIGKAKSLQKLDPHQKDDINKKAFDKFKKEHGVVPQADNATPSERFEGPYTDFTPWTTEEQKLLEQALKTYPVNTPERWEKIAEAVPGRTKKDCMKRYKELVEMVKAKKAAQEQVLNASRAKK
UniProt Q5QP82, sequence (Q5QP82 whole entry, looked up): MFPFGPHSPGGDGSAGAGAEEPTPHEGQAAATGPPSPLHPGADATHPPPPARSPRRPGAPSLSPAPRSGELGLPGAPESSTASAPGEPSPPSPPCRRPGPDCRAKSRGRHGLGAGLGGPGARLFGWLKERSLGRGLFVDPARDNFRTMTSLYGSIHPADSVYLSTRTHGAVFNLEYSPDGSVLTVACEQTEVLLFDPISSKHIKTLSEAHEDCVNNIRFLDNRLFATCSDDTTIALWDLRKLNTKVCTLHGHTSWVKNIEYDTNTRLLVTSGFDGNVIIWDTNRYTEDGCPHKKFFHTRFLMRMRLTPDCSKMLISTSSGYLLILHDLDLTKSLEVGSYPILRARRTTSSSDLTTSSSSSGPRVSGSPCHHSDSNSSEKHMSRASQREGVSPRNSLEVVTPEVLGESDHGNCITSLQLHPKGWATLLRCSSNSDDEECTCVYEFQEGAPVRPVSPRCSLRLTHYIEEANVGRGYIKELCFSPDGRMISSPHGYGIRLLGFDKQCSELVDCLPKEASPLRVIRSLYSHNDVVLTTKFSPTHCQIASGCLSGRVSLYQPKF
UniProt P31146, sequence (P31146 whole entry, looked up): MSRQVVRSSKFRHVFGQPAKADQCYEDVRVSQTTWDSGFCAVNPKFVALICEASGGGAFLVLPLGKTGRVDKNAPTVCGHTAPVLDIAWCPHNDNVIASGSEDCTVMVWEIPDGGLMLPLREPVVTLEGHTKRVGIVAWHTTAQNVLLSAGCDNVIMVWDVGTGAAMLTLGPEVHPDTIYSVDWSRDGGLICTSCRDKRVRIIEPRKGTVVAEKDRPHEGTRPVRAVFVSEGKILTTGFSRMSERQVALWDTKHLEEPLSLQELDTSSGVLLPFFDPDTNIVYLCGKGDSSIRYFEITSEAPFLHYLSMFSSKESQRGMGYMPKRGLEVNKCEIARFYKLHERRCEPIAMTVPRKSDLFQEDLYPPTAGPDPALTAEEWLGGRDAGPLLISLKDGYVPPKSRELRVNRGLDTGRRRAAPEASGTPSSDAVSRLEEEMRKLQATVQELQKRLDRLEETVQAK
UniProt P57737, sequence (P57737 whole entry, looked up): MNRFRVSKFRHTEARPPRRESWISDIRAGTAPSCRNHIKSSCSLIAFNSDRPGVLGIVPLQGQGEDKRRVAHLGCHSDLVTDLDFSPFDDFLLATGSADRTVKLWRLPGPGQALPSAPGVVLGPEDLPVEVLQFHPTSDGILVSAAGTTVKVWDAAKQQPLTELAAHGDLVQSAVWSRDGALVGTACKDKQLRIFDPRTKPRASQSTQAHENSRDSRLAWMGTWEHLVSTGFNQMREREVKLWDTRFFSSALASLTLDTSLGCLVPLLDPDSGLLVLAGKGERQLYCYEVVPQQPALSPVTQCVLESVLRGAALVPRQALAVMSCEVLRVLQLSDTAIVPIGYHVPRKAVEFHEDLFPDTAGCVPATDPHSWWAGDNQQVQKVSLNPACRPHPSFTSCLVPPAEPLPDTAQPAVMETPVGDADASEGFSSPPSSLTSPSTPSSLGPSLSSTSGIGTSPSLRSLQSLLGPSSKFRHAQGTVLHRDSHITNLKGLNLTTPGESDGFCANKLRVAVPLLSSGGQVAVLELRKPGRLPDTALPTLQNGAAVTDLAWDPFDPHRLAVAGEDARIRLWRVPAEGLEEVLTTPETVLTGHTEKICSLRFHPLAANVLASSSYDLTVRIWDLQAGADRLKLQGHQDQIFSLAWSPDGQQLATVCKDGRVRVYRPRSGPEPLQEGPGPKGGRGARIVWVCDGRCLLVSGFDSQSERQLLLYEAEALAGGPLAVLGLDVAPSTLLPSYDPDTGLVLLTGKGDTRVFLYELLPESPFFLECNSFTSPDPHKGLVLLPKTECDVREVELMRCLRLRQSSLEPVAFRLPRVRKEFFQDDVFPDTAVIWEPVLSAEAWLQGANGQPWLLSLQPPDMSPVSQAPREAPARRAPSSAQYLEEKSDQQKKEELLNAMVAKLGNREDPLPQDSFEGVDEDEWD
UniProt Q86TI2, sequence (Q86TI2 whole entry, looked up): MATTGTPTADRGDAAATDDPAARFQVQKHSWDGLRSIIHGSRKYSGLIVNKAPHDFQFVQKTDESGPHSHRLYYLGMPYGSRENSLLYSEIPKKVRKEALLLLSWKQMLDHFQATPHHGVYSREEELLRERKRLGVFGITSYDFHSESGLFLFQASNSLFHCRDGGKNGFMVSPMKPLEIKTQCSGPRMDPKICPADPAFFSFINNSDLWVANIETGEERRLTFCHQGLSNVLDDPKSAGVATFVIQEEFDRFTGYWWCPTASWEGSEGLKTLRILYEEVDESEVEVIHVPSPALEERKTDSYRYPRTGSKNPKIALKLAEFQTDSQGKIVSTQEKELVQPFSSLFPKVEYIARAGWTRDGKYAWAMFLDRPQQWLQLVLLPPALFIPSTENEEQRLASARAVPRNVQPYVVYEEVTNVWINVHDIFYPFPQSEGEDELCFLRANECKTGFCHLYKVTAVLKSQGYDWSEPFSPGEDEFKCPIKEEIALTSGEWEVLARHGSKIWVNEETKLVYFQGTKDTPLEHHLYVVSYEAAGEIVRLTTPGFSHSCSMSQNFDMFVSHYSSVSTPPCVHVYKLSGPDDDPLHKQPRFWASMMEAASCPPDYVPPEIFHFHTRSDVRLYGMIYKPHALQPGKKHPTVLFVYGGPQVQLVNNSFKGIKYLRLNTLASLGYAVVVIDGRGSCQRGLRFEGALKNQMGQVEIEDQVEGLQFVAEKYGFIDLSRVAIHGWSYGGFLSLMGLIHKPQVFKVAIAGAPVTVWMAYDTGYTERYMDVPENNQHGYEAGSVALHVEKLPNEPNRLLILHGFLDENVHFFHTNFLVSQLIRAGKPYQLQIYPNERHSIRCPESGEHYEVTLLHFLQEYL
UniProt P14854, sequence (P14854 whole entry, looked up): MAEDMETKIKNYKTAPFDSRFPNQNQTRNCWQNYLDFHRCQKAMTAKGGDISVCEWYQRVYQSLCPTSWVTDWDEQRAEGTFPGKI
UniProt Q86YQ8, sequence (Q86YQ8 whole entry, looked up): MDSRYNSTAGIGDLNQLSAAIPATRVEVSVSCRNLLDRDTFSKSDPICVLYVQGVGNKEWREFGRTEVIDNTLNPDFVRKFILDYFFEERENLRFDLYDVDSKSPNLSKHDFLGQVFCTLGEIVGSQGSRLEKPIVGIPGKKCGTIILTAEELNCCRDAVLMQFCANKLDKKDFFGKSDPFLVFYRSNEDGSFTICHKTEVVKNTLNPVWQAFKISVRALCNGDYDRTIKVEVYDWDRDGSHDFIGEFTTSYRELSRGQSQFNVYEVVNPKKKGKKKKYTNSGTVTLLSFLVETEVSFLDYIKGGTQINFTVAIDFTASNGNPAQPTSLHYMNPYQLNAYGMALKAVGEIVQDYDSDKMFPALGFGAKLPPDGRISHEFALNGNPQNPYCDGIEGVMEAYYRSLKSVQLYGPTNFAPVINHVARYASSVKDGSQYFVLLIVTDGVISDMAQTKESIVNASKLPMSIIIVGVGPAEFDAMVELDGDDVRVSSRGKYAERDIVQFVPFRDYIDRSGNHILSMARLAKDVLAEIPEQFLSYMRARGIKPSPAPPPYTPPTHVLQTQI
UniProt Q15392, sequence (Q15392 whole entry, looked up): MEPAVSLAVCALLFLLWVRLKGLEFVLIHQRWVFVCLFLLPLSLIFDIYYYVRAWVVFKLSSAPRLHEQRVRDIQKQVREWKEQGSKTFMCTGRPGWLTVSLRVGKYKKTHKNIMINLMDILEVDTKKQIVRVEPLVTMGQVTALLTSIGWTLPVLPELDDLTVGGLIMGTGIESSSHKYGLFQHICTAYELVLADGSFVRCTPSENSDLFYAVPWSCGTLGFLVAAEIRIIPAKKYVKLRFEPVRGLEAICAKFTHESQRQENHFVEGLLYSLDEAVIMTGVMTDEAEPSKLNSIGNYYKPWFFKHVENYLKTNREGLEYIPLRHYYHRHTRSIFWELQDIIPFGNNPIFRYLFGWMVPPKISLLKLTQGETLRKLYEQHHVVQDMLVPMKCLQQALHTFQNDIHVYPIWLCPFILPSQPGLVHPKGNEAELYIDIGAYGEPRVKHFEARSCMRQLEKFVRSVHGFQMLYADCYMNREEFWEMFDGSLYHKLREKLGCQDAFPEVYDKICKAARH
UniProt P52943, sequence (P52943 whole entry, looked up): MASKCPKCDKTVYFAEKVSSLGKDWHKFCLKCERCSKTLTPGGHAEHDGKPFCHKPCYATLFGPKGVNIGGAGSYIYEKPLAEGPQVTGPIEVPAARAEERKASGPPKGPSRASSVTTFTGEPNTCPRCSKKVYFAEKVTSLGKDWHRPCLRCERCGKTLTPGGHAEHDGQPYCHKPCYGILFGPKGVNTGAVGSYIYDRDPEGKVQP

Row | Target | probe-labelled cysteine peptide fold change
1 | DDX56_Q9NY93_185_SLLCHLPR (UniProt Q9NY93) | 0.332
2 | DPYSL2_Q16555_439_THNSSLEYNIFEGMECR (UniProt Q16555) | -0.109
3 | DAXX_Q9UER7_106_AHSLFLASAEFCNILSR (UniProt Q9UER7) | 1.38
4 | CRYL1_Q9Y2S2_141_QCIVAHPVNPPYYIPLVELVPHPETAPTTVDR (UniProt Q9Y2S2) | -0.0222
5 | DARS_P14868_130_IGSCTQQDVELHVQK (UniProt P14868) | 0.0472
6 | DOP1B_Q9Y3R5_70_LAQCLHPALPSGVHLK (UniProt Q9Y3R5) | 0.136
7 | DNM2_P50570-3_427_CVDLVVSELATVIK (UniProt P50570) | 0.0756
8 | DHX9_Q08211_608+612_KDKDDDGGEDDDANCNLICGDEYGPETR (UniProt Q08211) | -0.345
9 | DIP2A_Q14689_543_ALTQACGYSEAETLTNVLDFKR (UniProt Q14689) | 0.286
10 | DDX46_Q7L014_501_RGAEIIVCTPGR (UniProt Q7L014) | 0.296
11 | DPP9_Q86TI2_184_TQCSGPR (UniProt Q86TI2) | -0.073
12 | DECR2_Q9NUI1_53_HGCHTVIASR (UniProt Q9NUI1) | 0.574
13 | COX17_Q14061_23+24_KPLKPCCACPETK (UniProt Q14061) | -0.745
14 | DCAF10_Q5QP82_213_TLSEAHEDCVNNIR (UniProt Q5QP82) | -0.0884
15 | DHCR24_Q15392_393_CLQQALHTFQNDIHVYPIWLCPFILPSQPGLVHPK (UniProt Q15392) | -0.425
16 | CUL2_Q13617_103_GADYMDCLYR (UniProt Q13617) | 0.129
17 | CRELD1_Q96HD1_229_CSGPEESNCLQCK (UniProt Q96HD1) | -0.197
18 | DECR2_Q9NUI1_22_HLFCPDLLR (UniProt Q9NUI1) | -0.0816
19 | COX6B1_P14854_54_GGDISVCEWYQR (UniProt P14854) | -0.269
20 | DIDO1_Q9BTC0_455_CGAQAGIK (UniProt Q9BTC0) | -0.185

Row | Target | probe-labelled cysteine peptide fold change
21 | DPP8_Q6V1X1_611_LSSPEDDPTCK (UniProt Q6V1X1) | 0.0507
22 | CTSH_P09668_272_TGIYSSTSCHK (UniProt P09668) | -0.279
23 | CPNE8_Q86YQ8_118_HDFLGQVFCTLGEIVGSQGSR (UniProt Q86YQ8) | 0.595
24 | DARS2_Q6PI48_202_MREYLCNLHGFVDIETPTLFKR (UniProt Q6PI48) | -0.129
25 | CPSF3_Q9UKF6_223_FCNTVHDIVNR (UniProt Q9UKF6) | -0.11
26 | DSN1_Q9H410_191_CFEDSNGK (UniProt Q9H410) | 0.0971
27 | DNAJB14_Q8TBM8_77_KPSGSGDQSKPNCTK (UniProt Q8TBM8) | -0.569
28 | DYNC1H1_Q14204_4438_QDLADVVQVCEGK (UniProt Q14204) | 0.0819
29 | DLEC1_Q9Y238_256_LEDSCR (UniProt Q9Y238) | 0.979
30 | CRIP2_P52943_150_DWHRPCLR (UniProt P52943) | -0.0653
31 | DUSP3_P51452_171_EIGPNDGFLAQLCQLNDR (UniProt P51452) | -0.0736
32 | CORO7_P57737_75_VAHLGCHSDLVTDLDFSPFDDFLLATGSADR (UniProt P57737) | 0.0305
33 | CORO1A_P31146_332_RGLEVNKCEIAR (UniProt P31146) | -0.342
34 | CUL4B_Q13620_248_YNLEELYQAVENLCSYK (UniProt Q13620) | 0.163
35 | DNAJC2_Q99543_276_TLVDNAYSCDPR (UniProt Q99543) | -0.0992
36 | DDX42_Q86XP3_382_ALQEGAEIVVCTPGR (UniProt Q86XP3) | 0.0996
37 | CTSZ_Q9UBR2_179_ECHAIR (UniProt Q9UBR2) | 0.567
38 | DIAPH2_O60879_484_LDIDLTHLIDSCVNK (UniProt O60879) | 0.095
39 | CTR9_Q6PD62_196_TNPGCPAEVR (UniProt Q6PD62) | 0.0417
